Unmarked numbers belong to inactive results. The rule behind the calls is not given here.
The compounds below were run against 5-HT1A receptor (human, UniProt P08908) (assay: primary screen, binary call; higher = more effect of the substance). Details: 10 µM.
Design: hit call from the mean of at least two separate experiments
Experimental: GPCR radioligand binding assays were performed in HEK293 cells with stable expression of human 5-HT1A, 5-HT6, and 5-HT7b receptors (prepared with the use of Lipofectamine 2000). Non-specific binding was defined with 10 µM of 5-HT in 5-HT1AR and 5-HT7R binding experiments, whereas 10 µM of mianserin was used in 5-HT6R assays, respectively. Each compound was tested at 10 µM concentration. Results were expressed as means of at least two separate experiments.

Sequence of 5-HT1A receptor (P08908 whole entry, looked up): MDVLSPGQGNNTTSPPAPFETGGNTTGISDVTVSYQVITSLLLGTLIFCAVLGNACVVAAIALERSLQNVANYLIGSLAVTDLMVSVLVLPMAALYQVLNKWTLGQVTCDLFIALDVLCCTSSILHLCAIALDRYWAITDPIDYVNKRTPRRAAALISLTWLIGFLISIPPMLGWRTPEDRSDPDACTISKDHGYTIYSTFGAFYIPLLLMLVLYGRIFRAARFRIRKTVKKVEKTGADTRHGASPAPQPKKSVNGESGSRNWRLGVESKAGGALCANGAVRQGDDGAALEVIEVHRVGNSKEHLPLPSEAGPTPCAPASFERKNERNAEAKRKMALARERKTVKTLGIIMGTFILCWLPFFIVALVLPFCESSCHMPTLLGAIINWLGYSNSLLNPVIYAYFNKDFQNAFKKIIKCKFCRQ

Row | Structure (SMILES) | 5-HT1
1 | Cc1nc(-c2ccccc2)cs1 | 0
2 | CN1CC(=O)NC1=O | 0
3 | Cc1cc(-c2ccccc2)n[nH]1 | 0
4 | O=c1ccc2c([nH]1)CCCC2 | 0
5 | c1cnc2c(c1)NCCC2 | 0
6 | CC(=O)c1sc(-c2ccc(O)cc2)nc1C | 0
7 | Cc1ccc(C)n1Cc1ccccc1Cl | 0
8 | O=C(O)c1ccc(CN2CCOCC2)cc1 | 0
9 | CCCN1C(=O)CC(=O)NC1=S | 0
10 | O=C1CC(CSc2ccc(Cl)cc2)=NN1 | 0
11 | Oc1ccc(C2CCNCC2)cc1 | 0
12 | CS(=O)(=O)c1ccc(OC(F)(F)F)cc1 | 0
13 | Nc1nnc(-c2cccs2)[nH]1 | 0
14 | Cn1c(N)nc2ccccc21 | 0
15 | O=C1CCN(c2ccncc2)CC1 | 0
16 | COc1ccc(C2=CCNCC2)cc1 | 0
17 | Cn1c(CO)nc2ccccc21 | 0
18 | NC1CCc2ccccc21 (stereo not shown) | 0
19 | NC(c1ccccc1)c1ccccc1 | 0
20 | O=C(c1ccccc1)N1CCC(CO)CC1 | 0

Row | Structure (SMILES) | 5-HT1
21 | O=C(O)c1cccc(Nc2ncccn2)c1 | 0
22 | Cc1cc(N)no1 | 0
23 | CCn1cnc2ccccc21 | 0
24 | Oc1ccc(-n2cncn2)cc1 | 0
25 | Oc1cnc(-c2ccccc2)nc1 | 0
26 | COC(=O)c1c(C)nc(C2CC2)[nH]c1=O | 0
27 | Oc1ccccc1N1CCCCC1 | 0
28 | O=C(CN1CCCC1)c1ccccc1Cl | 1 (active)
29 | O=C(O)C1CCN(c2ncccn2)CC1 | 0
30 | O=C1NC(=O)/C(=C\c2cccs2)N1 | 0
31 | O=C(O)c1cnc(-c2ccccc2)s1 | 0
32 | O=C(c1ccccc1F)N1CCNCC1 | 0
33 | O=C1CNCCN1c1ccccc1 | 0
34 | c1ccc2c(N3CCNCC3)ccnc2c1 | 1 (active)
35 | Brc1ccc(-c2ccon2)cc1 | 0
36 | O=C(Nc1ccccc1)C1CC1 | 0
37 | CC(=O)c1ccc2c(c1)CCCN2 | 0
38 | COc1cccc(NC2=NCCCCC2)c1 | 0
39 | O=C1CSC(Nc2ccc(F)cc2)=N1 | 0
40 | C1=C[C@H]2O[C@@H]1c1ccccc12 | 0

From PMC8159961, “Exploring protein hotspots by optimized fragment pharmacophores” (Nature Communications, 2021)
